Experimental findings from PubChem BioAssay AID1347131 (National Center for Advancing Translational Sciences (NCATS), 2019) are described below.

Hit rate of the full screen: of about 410,000 compounds, about 2,000 (0.49%) were called active. A call without a number means that no potency is given here. Roughly 8% stayed inconclusive and do not appear here. Calls come from the whole dose curve; tested in HEK293 reporter line. For the sample, actives were picked, then their nearest neighbours and some compounds at random.
Potency is the fitted concentration of half-maximal effect.

The test in a line: qHTS Assay for Foot and Mouth Disease Virus Antivirals: Primary Screen against the MLPCN compound library. Note: nearly all actives have a fitted effect of over 55% in size. Conditions: FMDV antiviral cell-based qHTS; series mostly up to 57.9 µM. (In general: In qHTS, concentration-response curves come from the screen itself.)
As for `O=C(N/N=C/c1cccs1)C(O)c1ccccc1` (centres undefined), the Potency result was “inactive”. Consider `Cn1c(=O)[nH]c(=O)c2c1nc(N1CCCCC1)n2CC(O)COc1ccc([N+](=O)[O-])cc1` (centres undefined), for which the Potency was 10 µM (active). The entry for `O=S(=O)(N/N=C\c1cccc(F)c1)c1ccccc1` is “inactive”. The same measure for `COc1ccc(C(=O)NCC(=O)N2CC=C(c3ccccc3)CC2)cc1OC`: “inactive”; for `Cc1ccccc1-n1c(SCc2c(C)noc2C)nnc1-c1c[nH]c2ccccc12`: “inactive”. The same measure for `COc1ccc(OCC(=O)Nc2nccs2)cc1`: 15.8 µM (active); for `COc1cccc(/C=N/Nc2ncnc(N)c2[N+](=O)[O-])c1OC`: 7.94 µM (active).

Regarding `COc1ccc(NC(=O)c2sc3nc(-c4cc5cccc(OC)c5oc4=O)[nH]c(=O)c3c2C)cc1`, the Potency entry was “inactive”. The same measure for `COc1ccc(NC(=O)c2c(NC(=O)c3ccc(Br)cc3)sc3c2CCCC3)cc1`: “inactive”.

Turning to `CC(C(=O)Nc1ccccc1-c1ccccc1)N(C)Cc1nc2ccccc2c(=O)[nH]1` (centres undefined), the Potency result is “inactive”. The same measure for `Cc1ccc(OCCSc2nc3ccc(NC(=O)c4ccc(F)cc4)cc3s2)cc1`: “inactive”; for `O=C(COc1ccc2c3c(c(=O)oc2c1)CCC3)N1CCN(c2ccc(F)cc2)CC1`: “inactive”. The entry for `Cc1ccc(CC2CC(=O)N(Cc3ccco3)C2=O)cc1` (centres undefined) is “inactive”; for `CCc1ccc(OCc2ccc(C(=O)O)o2)cc1` it is 10 µM (active). For the compound `CN1CCN(C(=O)c2cc3nc(-c4ccccc4)cc(C(F)(F)F)n3n2)CC1`, the Potency entry was “inactive”. The entry for `O=S(=O)(c1ccc(Cl)cc1)c1nnn2c1nc(NC1CCCCC1)c1sccc12` is “inactive”; for `Cc1ccc2nc(NC(=O)c3ccco3)sc2c1` it is 12.6 µM (active); for `CCCOc1ccc(C(=O)Nc2ccc3oc(-c4cccc(Cl)c4Cl)nc3c2)cc1` it is “inactive”.

Turning to `CN(C(=O)OC(C)(C)C)c1ccc(-c2nc3ccccc3s2)cc1`, the Potency result was “inactive”. The same measure for `CCOc1ccc2nc(NS(=O)(=O)c3ccc(NC(C)=O)cc3)sc2c1`: “inactive”; for `O=C1CCCN2N=C(SCC(=O)Nc3ccc(OC(F)(F)F)cc3)SC2=N1`: “inactive”. For the compound `CCCCCC(=O)N1CC2(CC(c3cccc(NC(=O)COc4ccc(Cl)cc4)c3)=NO2)C[C@@H]1C(N)=O` (some centres undefined), the Potency is 14.1 µM (active). The same measure for `Cc1ccccc1C(=O)N(Cc1nc(-c2ccc(Cl)cc2)no1)C(C)C`: “inactive”.

With `Brc1ccc(C2C3=C(Nc4ncnn42)c2ccccc2OC3c2ccncc2)cc1` (centres undefined), the Potency was 17.8 µM (active).

Consider `Cc1cccc(C(=O)n2c(=S)nc3cc(C)ccn32)c1`, for which the Potency was 11.2 µM (active). `CCN(CC)CCN(C(=O)c1ccc2c(c1)CCCC2)c1nc2ccc(C)cc2s1`: the Potency result is “inactive”. The entry for `CC(=O)N(Cc1cc2cc(C)ccc2[nH]c1=O)c1cccc(C)c1C` is “inactive”; for `CCc1noc(C)c1C(=O)Nc1nc(-c2ccc(Cl)cc2Cl)c(C)s1` it is “inactive”; for `CCOC(=O)/C(O)=C(\C#N)c1nc2ccccc2[nH]1` it is “inactive”.

For the compound `COC(=O)c1[nH]c2cc(OC)ccc2c1NC(=O)CN1CCN(c2cccc(C)c2)C(C)C1` (centres undefined), the Potency entry was “inactive”. The same measure for `Clc1ccc(-c2cn3cc(Br)ccc3n2)cc1Cl`: 14.1 µM (active); for `CC(=O)OC1CC2C(C)(C)C(O)CC[C@@]2(C)C2CC[C@@]3(C)C(c4ccoc4)OC(=O)C4OC43[C@]12C` (some centres undefined): “inactive”. Take `O=C(CN1CCN(S(=O)(=O)c2ccc(Cl)cc2)CC1)Nc1ccc2c(c1)OCCO2`: the Potency result was “inactive”.

Take `CC(C)(C)c1ccc(C(=O)O/N=C(\N)c2ccccc2)cc1`: the Potency entry is “inactive”. In the case of `COc1ccc(/C=C2\CN(Cc3ccccc3)C/C(=C\c3ccc(OC)cc3)C2=O)cc1`, the Potency result was “inactive”. For the compound `CC[C@H]1c2[nH]c3ccc(C(C)C)cc3c2[C@@H]2CCN3C(=O)CCC[C@H]1[C@H]23`, the Potency entry is “inactive”. The same measure for `COc1ccc(-c2cc(C(=O)N3CCCCC3)no2)cc1OC`: “inactive”. In the case of `CC(C)CC(=O)Nc1nnc(SCC(=O)Nc2ccc(F)cc2)s1`, the Potency result was “inactive”. For `O=C(NCc1ccc(F)cc1)C(=O)NCC(c1cccs1)S(=O)(=O)c1cccs1` (centres undefined), the Potency result was “inactive”.

`Cc1occc1C(=O)NC1CCCN(Cc2ccc(Cl)cc2)C1` (centres undefined): the Potency result was “inactive”. For `Cc1ccc(Nc2sc(C(=O)c3ccccc3)c(N)c2C(=O)Nc2ccc(Cl)cc2)cc1`, the Potency was 15.8 µM (active). As for `COc1ccc(-c2cnc(SCC(=O)Nc3ccc4c(c3)OCO4)n2Cc2ccco2)cc1`, the Potency entry is “inactive”.

Take `CCOc1ccc(-n2c(SCc3nc(-c4ccc(OC)cc4)no3)nnc2-c2ccncc2)cc1`: the Potency result is “inactive”. The figure for `Cc1ccc(/C=C/c2nc3ccccc3n2S(=O)(=O)c2cccc(Cl)c2)cc1` is 8.91 µM (active); for `Cc1cc2oc(C(=O)NC3CCS(=O)(=O)C3)cc(=O)c2cc1C` (centres undefined) it is “inactive”. The entry for `COc1ccc(S(=O)(=O)N2CCCN(CCC(=O)Nc3cccc(C(F)(F)F)c3)CC2)cc1` is “inactive”; for `CC12C(=O)N(c3cccc(OC(=O)c4ccco4)c3)C(=O)C1C1c3ccccc3C2c2ccccc21` (centres undefined) it is “inactive”. As for `COc1ccc(NC(=O)NC23CC4(C)CC(C)(CC(C)(C4)C2)C3)cc1OC`, the Potency entry is “inactive”. With `Cc1ccc2nc(NC(=O)c3cc(-c4ccco4)nc4ccccc34)sc2c1`, the Potency result is “inactive”. In the case of `Cc1ccc2nc(-c3ccc(NC(=O)CCN4C(=O)c5ccccc5C4=O)cc3)sc2c1`, the Potency is 7.08 µM (active). The entry for `COc1ccc(C(=O)Nc2ccc(C)cn2)c(OC)c1` is “inactive”; for `Cc1nn2c(-c3cccc(NC(=O)CSc4nc5ccccc5o4)c3)nnc2c2ccccc12` it is “inactive”. The same measure for `CCOc1ccc(CNC(=O)CCCn2ccc3cc(S(=O)(=O)N4CCCC4)ccc32)cc1`: “inactive”; for `COc1cc(SC)ccc1C(=O)Nc1nc2ccccc2[nH]1`: “inactive”.

Consider `O=c1c2ccccc2sc2ccc(C#CC3(O)CCCCC3)cc12`, for which the Potency entry was “inactive”. Regarding `Cc1oc(-c2ccccc2F)nc1CS(=O)(=O)CC(=O)NC1CCCC(C)C1C` (centres undefined), the Potency result was “inactive”. The same measure for `CCN(CC)c1ccc2c(Cl)c(Br)c(=O)oc2c1`: 31.6 µM (active); for `Cc1cccc(C(=O)O)c1NC(=O)c1ccc(F)cc1`: “inactive”; for `COc1cc(/C=C(/C#N)c2nc3ccccc3[nH]2)ccc1OCC(=O)Nc1ccccc1C`: “inactive”. For the compound `C=C(C(=O)c1ccccc1)C(c1ccccc1)C(C)C(=O)c1ccccc1` (centres undefined), the Potency result is “inactive”. For `COc1ccc(-c2nc(NC(=O)c3[nH]c(C)c(C(C)=O)c3C)sc2C)cc1`, the Potency was 28.2 µM (active).

Regarding `CCOC(=O)C1=C(C)Nc2ccccc2N=C1NC(=O)c1oc2ccccc2c1COC`, the Potency result was “inactive”. With `CN(CCOc1ccc(Cl)cc1)CC(=O)Nc1ccc(OC(F)(F)F)cc1`, the Potency result was “inactive”.

As to `Cn1c(SCC(=O)NCC2CCCO2)nnc1-c1c[nH]c2ccccc12` (centres undefined), the Potency entry is “inactive”. In the case of `Cc1nn(-c2ccccc2)nc1C(=O)NN`, the Potency entry was “inactive”. The figure for `CCOc1ccc2nc(NC(=O)c3ccccn3)sc2c1` is 12.6 µM (active); for `O=C(NCc1ccc(F)cc1)c1cc(Sc2ccc(F)cc2F)nc2ccccc12` it is “inactive”. The entry for `Cc1ccc(NC(=O)c2cc3ccccc3oc2=O)cc1S(=O)(=O)N(C)C` is “inactive”; for `CSCCC(c1nnnn1C1CCCCC1)N1CCC(n2c(=O)[nH]c3ccccc32)CC1` (centres undefined) it is “inactive”. As for `COc1ccc(N2CCN(C(=O)CN3CCSc4ccccc43)CC2)cc1`, the Potency entry was “inactive”. `Cc1ccc(Cl)c(OCCN2CCc3ccccc3C2)c1`: the Potency entry was “inactive”.

`COc1cc(OC)cc(C(=O)Nc2nnc(SCC(=O)NCc3ccco3)s2)c1`: the Potency result is “inactive”. The entry for `COc1ccc(C(=O)Nc2nc3ccccc3s2)c(OC)c1` is “inactive”; for `Cc1cc(C)cc(NC(=O)c2ccc(N3C(=O)C4CCCCC4C3=O)cc2)c1` (centres undefined) it is “inactive”. For the compound `COCCn1c(C)cc(C(=O)COC(=O)c2ccc[nH]c2=O)c1C`, the Potency entry was “inactive”. The same measure for `COC(=O)c1ccc(CSc2ccc3nnc(-c4ccc(F)cc4)n3n2)o1`: “inactive”; for `O=C(/C=C/Nc1ccc(F)cc1F)c1ccco1`: 10 µM (active). On to `CCOC1=C2CN(S(=O)(=O)c3ccc(C)cc3)[C@H](c3ccccc3)C[C@@H]2N(S(=O)(=O)c2ccc(C)cc2)[C@H](c2ccccc2)C1`, for which the Potency entry is “inactive”.

For the compound `CC1(C)Cc2ccccc2-c2nnc(SCC(=O)N3CCN(c4ccccc4)CC3)n21`, the Potency was 7.94 µM (active). The entry for `O=C1Nc2ccc([N+](=O)[O-])cc2OC1CCN1CCN(c2ccccc2)CC1` (centres undefined) is “inactive”; for `Cc1ccc(S(=O)(=O)N/N=C/c2ccc(OCC(=O)N3CCOCC3)cc2)cc1` it is “inactive”; for `CC(C)(C)n1ncc2c(=O)n(Cc3c(Cl)cccc3Br)cnc21` it is “inactive”. The entry for `CCOc1ccc(CN2CCNC(=O)C2CC(=O)NCCc2nc(C)c3c(n2)CCC3)cc1` (centres undefined) is “inactive”; for `CCOC(=O)Cc1csc(NC(=O)COc2ccc(OC)cc2)n1` it is “inactive”; for `CN(CC(=O)Nc1ccc(Cl)cc1)CC(=O)Nc1sc2c(c1C(N)=O)CCC2` it is “inactive”. For the compound `Cc1ccc(S(=O)(=O)N(C)CC(=O)Nc2ccncc2)cc1`, the Potency entry was “inactive”. The entry for `CCOc1ccccc1CNC(=O)CSc1n[nH]c(-c2ccccc2)n1` is “inactive”. For `CCCN1C(=O)c2cc(C(=O)Nc3ccccc3OC)ccc2C1Nc1ccccc1OC` (centres undefined), the Potency result is “inactive”. The same measure for `CCOc1cccc(C(=O)Nc2ccc(S(=O)(=O)N(Cc3ccccc3)c3ccccc3)cc2)c1`: “inactive”. Turning to `CC(C)Oc1ccc(CN2CCC2(C)C(=O)Nc2cccc(Oc3ccccc3)c2)cc1` (centres undefined), the Potency entry is “inactive”.

Regarding `CC(OC(=O)/C=C/c1ccco1)C(=O)NC1CCCCC1C` (centres undefined), the Potency entry was “inactive”. The entry for `Cc1ccc(NC(=O)C(=O)NCC2(c3ccccc3)CCCC2)cc1C` is “inactive”. `N#Cc1c(/N=C/c2cccs2)sc2c1CCCCC2`: the Potency was 25.1 µM (active). The entry for `CCc1ccccc1NC(=O)Cn1nc(C)c2nn(-c3ccc(Cl)cc3)c(C)c2c1=O` is “inactive”. Consider `CCOC(=O)c1cc(-c2ccccc2)n(CCC(=O)N2CCN(c3ccccc3OC)CC2)c1C`, for which the Potency result was “inactive”.

For the compound `Cc1cccc(C(=O)O/N=C(\N)c2ccccn2)c1`, the Potency is 8.91 µM (active).

In the case of `COc1cccc(-c2cn3nc4c(nc3n2)CCCC4)c1`, the Potency is 10 µM (active). Turning to `CC1(C(=O)Nc2cccc(Oc3ccccc3)c2)CCN1Cc1cccc2c1OCO2` (centres undefined), the Potency result was “inactive”. The figure for `CC(C)Oc1ccc(CNC(=O)c2cccc(NC(=O)N3CCSc4ncccc43)c2)cc1` is 20 µM (active). Take `Cc1nn2cnnc2c(C)c1Cc1ccc(Cl)cc1`: the Potency result is “inactive”.

Consider `CCOc1ccc(CN(C)C(=O)c2cc(S(=O)(=O)N3CCCC3)ccc2C)cc1`, for which the Potency entry was “inactive”. The same measure for `CCOc1ccc(C=NNC(=O)c2cccc3ccccc23)cc1OCC`: “inactive”; for `COc1ccc(CC(=O)Nc2cccc(-c3csc(C)n3)c2)cc1`: 20 µM (active). On to `O=C(Nc1cccc(S(=O)(=O)N2CCCCC2)c1)c1cnccn1`, for which the Potency entry is “inactive”.
